According to PubChem BioAssay (Tox21):
Results filed as inconclusive are left out. Unmarked numbers belong to inactive results. Calls of active or inactive are those of the source. The call rests on the fitted dose curve; in most records, active means well fitted cell-killing curve with a large enough effect in the repeat runs; inconclusive means weak or mixed curves, or effect the other way; inactive means flat fitted curve, though single readings scatter.

Test: cAMP Responsive Elements (CRE) small molecule agonists, cell-based qHTS assay: qHTS cell viability counter screen (AID 2060914); further: nearly all actives have a fitted effect of over 50% in size
Details: CRE-bla HEK293T viability, CellTiter-Glo luminescence, 5 h; series mostly up to 92.4 µM; activity change, negative = cytotoxicity: at the top concentration
Outline: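 HEK 293T CRE-bla; DMEM + 10% dialyzed FBS, 25 mM HEPES; 18 h pre-incubation; compound 3 h, 37 °C/5% CO2; CellTiter-Glo added after reporter read; luminescence after 30 min RT.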
On the % scale 0 is the no-effect control and ±100 the full control effect.

Row | Structure (SMILES) | Potency | activity change, negative = cytotoxicity
1 | Cc1cccc2ccccc12 | inactive | 
2 | O=C(NCCc1c[nH]c2ccccc12)c1cccnc1 |  | -0.389% [at 42.5 µM]
3 | CC1(C)O[C@@H]2C[C@H]3[C@@H]4CCC5=CC(=O)C=C[C@]5(C)[C@H]4[C@@H](O)C[C@]3(C)[C@]2(C(=O)CO)O1 |  | -8.9% [at 42.5 µM]
4 | F[B-](F)(F)F | inactive | 
5 | COCCOCCOCCOC |  | 6.29%
6 | Fc1ccccc1 |  | -1.48%
7 | Cc1cc(O)c2c(c1)C(=O)c1cccc(O)c1C2=O |  | -1.42% [at 42.5 µM]
8 | O[Si](c1ccccc1)(c1ccccc1)c1ccccc1 |  | 0.125%
9 | CC1(C)CC(O)CC(C)(C)N1 |  | 6.99%
10 | O=C1OC(=O)C2C3C=CC(C3)C12 (stereo not given) |  | -4.18%
11 | CC[C@]12CCCN3CCc4c(n(c5ccccc45)C(=O)C1)[C@@H]32 |  | 16.9% [at 42.5 µM]
12 | CN(C)CCCN(C)CCCN(C)C |  | -0.525%
13 | C[C@](N)(Cc1ccc(O)c(O)c1)C(=O)O | inactive | 
14 | CC(=O)O[C@H]1C[C@@H]2CC[C@@H]3[C@H](CC[C@@]4(C)[C@H]3C[C@H]([N+]3(C)CCCCC3)[C@@H]4OC(C)=O)[C@@]2(C)C[C@@H]1N1CCCCC1 |  | 12% [at 42.5 µM]
15 | O=C(O)c1cccnc1 | inactive | 
16 | CC(C)C[P+](C)(CC(C)C)CC(C)C |  | 3.75%
17 | CCOc1ccc(NC(=O)OC(C)C)cc1OCC |  | -9.67%
18 | CCCC(=O)C(CC)Sc1ccoc1C (stereo not given) |  | -0.762%
19 | CCOC(=N)CC(=O)OCC |  | -1.03%
20 | Clc1cccc(-c2cc(Cl)cc(Cl)c2)c1 |  | -4.55%

Row | Structure (SMILES) | Potency | activity change, negative = cytotoxicity
21 | CC(=O)NO |  | -6.23% [at 42.5 µM]
22 | C=CC(C)(O)CCC=C(C)C (stereo not given) | inactive | 
23 | CCOC(=O)c1ccc(NC(=O)CN2CCCCC2)cc1 |  | 4.14% [at 42.5 µM]
24 | O=C1CC2(CCCC2)CC(=O)N1 |  | 3.12% [at 42.5 µM]
25 | CC(C)(C(=O)c1cccnc1)c1cccnc1 |  | -4.85% [at 42.5 µM]
26 | CSc1ccc(Oc2ccc(S(N)(=O)=O)cc2CN(C)C)cc1C |  | 4.67%
27 | Cc1nc2ccccn2c(=O)c1CCN1CCC(C(=O)c2ccc(F)cc2)CC1 |  | -2.33% [at 42.5 µM]
28 | CCCCCCOc1ccc(N)cc1 |  | -11%
29 | CC(=O)CCCCn1c(=O)c2c(ncn2C)n(C)c1=O |  | -0.183% [at 42.5 µM]
30 | NNc1nncc2ccccc12 | inactive | 
31 | N#CCC(=O)NN |  | 2.21% [at 42.5 µM]
32 | COc1cccc([C@H](O)C2CCN(CCc3ccc(F)cc3)CC2)c1OC |  | 3.75%
33 | CCOC(=O)COc1ccc2c(C)c(CCN(CC)CC)c(=O)oc2c1Cl |  | -9.79% [at 42.5 µM]
34 | CSC(=O)c1cccc2nnsc12 |  | -1.63%
35 | Cc1nnc(C(=O)NC(C)(C)c2nc(C(=O)NCc3ccc(F)cc3)c(O)c(=O)n2C)o1 |  | 9.9% [at 42.5 µM]
36 | CCCCCC/C=C/C(=O)OC |  | -2.36%
37 | CC1(C)COCN1 |  | 7.97%
38 | N[C@@H](C(=O)N[C@@H]1C(=O)N2C(C(=O)O)=C(Cl)CS[C@H]12)c1ccccc1 |  | 8.3% [at 8.39 µM]
39 | CN(C(=O)C(Cl)Cl)c1ccc(OC(=O)c2ccco2)cc1 |  | -0.477% [at 42.5 µM]
40 | CCCCCCC(CO)CCCC (stereo not given) |  | 0.257%
